# Shown are actives, neighbours in structure and some others; about 3% of the full set was active somewhere.
# PLK1 PBD inh: qHTS for Inhibitors of PLK1-PDB (polo-like kinase 1 - polo-box domain): Primary Screen; Plk1 PBD binding of FITC phosphopeptide, fluorescence polarization; Potency, µM, for the others: max response, negative = inhibition, hits mostly inhibitors; hit rate 2.8% among 360,000; also: series mostly up to about 57 µM; % is scaled to controls: 0 for no effect and ±100 for the full control effect; nearly all actives have a fitted effect of over 65% in size
# USP1-UAF1 inh: Inhibitors of USP1/UAF1: Primary Screen; Ubiquitin carboxyl-terminal hydrolase 1 (Homo sapiens), O94782; recombinant USP1/UAF1, Ub-Rhodamine cleavage fluorescence; Potency, µM (series often up to 57.1 µM), for inactives: top-dose activity change, negative = inhibition, usual class: inhibitors; hit rate 0.23% among 390,000; AID 743255, 2014; also: % is scaled to controls: 0 for no effect and ±100 for the full control effect; nearly all actives have a fitted effect of over 60% in size
#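 USP1/UAF1 complex at 1 nM was preincubated with compound for 15 min at room temperature, then Ub-Rho substrate (150nM final) was added. Fluorescence (480/540 nm) was read kinetically, 6 reads every 60 seconds.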
# GCN5L2 inh: qHTS Assay for Inhibitors of GCN5L2 | hit rate 0.21% among 390,000 | GCN5L2 HAT assay, ThioGlo1 CoA-SH fluorescence | Potency, µM (titrated, usually from 58.9 µM), for the others: top-dose activity change, negative = inhibition, usual class: inhibitors | Histone acetyltransferase KAT2A (Homo sapiens), Q92830 | AID 504327, 2011; also: % is scaled to controls: 0 for no effect and ±100 for the full control effect
#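 Preincubate 20nM GCN5L2 with compound 15 min, RT → add 50uM ThioGlo1 + 75uM H3(1-25) + 70uM acetyl-CoA → read fluorescence 0 and 20 min. Primary qHTS; fluorescent artifacts likely.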
# TSG101-PTAP inh: qHTS Assay for Iinhibitors of HIV-1 Budding by Blocking the Interaction of PTAP/TSG101. Tumor susceptibility gene 101 protein (Homo sapiens), Q99816. Fluorescence polarization, FITC-PTAP peptide / Tsg101 binding. Potency, µM (titrated, usually from 115 µM), without a hit: top-dose activity change, negative = inhibition, usual class: inhibitors. 340,000 tested, under 10 active. AID 493005, 2010; active = well fitted inhibition curve with a large enough effect in the main read-out, with a control signal flat, not every such curve was filed as active; inconclusive = small, poorly fitted or top-dose-only effect, or effect the other way, or a change in a side signal; inactive = no such curve, though single readings can be large or run the other way; also: % of control where 0% means no effect
#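 Fluorescence polarization binding of Tsg101 binding domain (10 uM final) to FITC-labeled PTAP peptide (50 nM final) in HEPES pH 7.5 buffer with NaCl, Tween 20, EDTA, TCEP. Compounds added before peptide; binding 20 min at RT.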
# VDR inhibitor: Inhibitors of the vitamin D receptor (VDR): qHTS | VDR-SRC2-3 peptide fluorescence polarization, 2 h | Potency, µM, for inactives: max response, negative = inhibition, most hits filed as inhibitors | hit rate 0.93% among 400,000; also: % is scaled to controls: 0 for no effect and ±100 for the full control effect
# Target sequence (P11473 whole entry, looked up): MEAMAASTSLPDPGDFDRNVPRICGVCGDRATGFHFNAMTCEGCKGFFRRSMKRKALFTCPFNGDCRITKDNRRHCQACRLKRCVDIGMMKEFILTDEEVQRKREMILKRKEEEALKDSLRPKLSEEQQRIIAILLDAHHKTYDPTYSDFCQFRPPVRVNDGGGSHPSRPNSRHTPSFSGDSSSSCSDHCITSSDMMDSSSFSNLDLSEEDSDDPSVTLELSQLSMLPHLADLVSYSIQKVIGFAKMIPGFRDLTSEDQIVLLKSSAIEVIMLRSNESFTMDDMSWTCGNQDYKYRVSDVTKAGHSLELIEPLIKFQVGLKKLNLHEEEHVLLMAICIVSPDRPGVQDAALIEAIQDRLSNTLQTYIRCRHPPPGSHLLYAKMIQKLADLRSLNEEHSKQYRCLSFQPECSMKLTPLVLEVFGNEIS
#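 Signal is fluorescence polarization, reporting how far test compounds block the interaction of VDR with the SRC2-3 coregulator peptide after a 2 h room-temperature incubation.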
# An asterisk follows results filed as active; ? = inconclusive; · = no result shown; [ ] = dose if it differs, or a comment. Unless noted, calls follow the shape of the dose curve; as a rule, active = well fitted curve in the direction sought with a large enough effect; inconclusive = small, poorly fitted or top-dose-only effect, or another doubt; inactive = no such curve, though single readings can be large; an effect the other way counts as inactive or inconclusive. Potency is read from the fitted curve at half-maximal effect.
SMILES,PLK1 PBD inh,USP1-UAF1 inh,GCN5L2 inh,TSG101-PTAP inh,VDR inhibitor
Cc1cc(C=C2C(=O)NC(=S)NC2=O)c(C)n1-c1ccc2c(c1)OCO2,2.67µM*,-12.7%,37.4%,-1.4%,70.8µM*
O=C(OC1Cc2c(O)cc(O)cc2OC1c1cc(O)c(O)c(O)c1)c1cc(O)c(O)c(O)c1 (configuration not stated),·,·,?,·,50.1µM*
O=C(CN1C(=O)S/C(=C\C=C\c2ccccc2)C1=O)Nc1ccccc1C(=O)O,18.9µM*,?,-9.6%,-3.8%,79.4µM*
CC1CN(c2ccccc2)NC1=O (configuration not stated),-7.1%,?,11.0%,0.3%,9.1%
O=C(CCN1CC2CCC(CC2)C1)c1cccs1,23.8µM*,-14.0%,·,-1.1%,44.7µM*
C=CCN1C(=O)NC(=O)/C(=C/c2ccoc2)C1=O,8.44µM*,-13.7%,1.5%,-1.9%,-12.1%
CCCn1c(=O)n(C)c(=O)c2c(SCC(=O)NC34CC5CC(CC(C5)C3)C4)nc(CC(C)C)nc21,29.9µM*,-24.7%,-0.6%,-4.7%,-7.7%
[O-]/[N+](=C/c1cccnc1)c1ccc(Br)cc1,10.6µM*,-14.9%,-3.8%,0.1%,44.7µM*
COc1ccc(N2CCN(C(=O)c3cc(=O)[nH]c4ccccc34)CC2)cc1,26.7µM*,-7.3%,-1.6%,-1.9%,-6.3%
CN1C(=O)C(Cc2c[nH]c3ccccc23)C(=O)N(C)C1=O,·,·,2.0%,·,·
CCc1c(C)nc(N)nc1N1N=C1SC(C(C)=O)C(C)=O,-21.8%,-15.9%,-18.6%,-1.1%,22.4µM*
O=C1NC(=O)C(=Cc2coc3ccccc3c2=O)C(=O)N1,10.6µM*,?,-1.9%,-9.5%,?
CC[C@H]1CN2CC[C@@H]1C[C@H]2[C@@H](O)c1ccnc2ccc(OC)cc12,·,·,-15.8%[21.4 µM],·,10.9%
CCOc1ccc(C(=O)OC2CC3CCC(C2)N3C)cc1 (configuration not stated),-1.1%,-18.7%,12.9%,-1.3%,-5.7%
CCOC(=O)C1CCN(/C=C2/C(=O)NC(=S)N(c3cccc(OC)c3)C2=O)CC1,-12.9%,-9.5%,-1.8%,-0.3%,-19.9%
O=C1NC(=O)N(c2ccc(Br)cc2)C(=O)/C1=C/c1ccsc1,4.74µM*,-16.1%,-3.2%,-3.7%,44.7µM*
C=CCn1c(C)c(C=C2C(=O)NC(=O)NC2=O)c2ccccc21,26.7µM*,-19.3%,-2.3%,-3.1%,?
COC(=O)C1=C(C)NC(C)=C(C(=O)NCCCN2CCC(c3ccccc3)(c3ccccc3)CC2)C1c1ccc([N+](=O)[O-])cc1 (configuration not stated),·,·,0.0%,·,?
CCCCCNc1c(C(=O)OCC)c(=O)[nH]c2ccccc12,26.7µM*,-18.2%,-3.1%,-4.0%,-18.1%
CC(C)C[C@H](NC(=O)[C@H](Cc1ccccc1)NC(=O)CNC(=O)[C@H](CS)N(C(=O)[C@@H](N)Cc1ccc(O)cc1)C(C)(C)C)C(=O)N([C@H](C(=O)O)[C@H](C)O)C(C)(C)C,·,·,-14.2%,·,11.8%
COP(=O)(OC)c1nc(-c2cccc3ccccc23)oc1N1CCOCC1,-12.4%,-7.8%,28.2µM*,-1.8%,-11.2%
CCOC(=O)c1ccccc1C(=O)OCC,-18.7%,-30.6%,-9.6%,-19.6%,-9.3%
CCCN(CCC)[C@@H]1CCc2c(OC)cccc2[C@@H]1C,·,·,3.6%,·,-12.2%
COCCCn1c(N)c(C(=O)Nc2ccccc2)c2nc3ccccc3nc21,-2.0%,?,-6.3%,-1.5%,?
O=C(COc1ccc(S(=O)(=O)N2CCOCC2)cc1)N1CCN(Cc2ccc3c(c2)OCO3)CC1,-4.4%,-13.9%,-3.3%[0.501 µM],-3.4%,0.7%
SMILES,PLK1 PBD inh,USP1-UAF1 inh,GCN5L2 inh,TSG101-PTAP inh,VDR inhibitor
CN1CCC(O)(c2ccc(Cl)cc2)C(C(=O)c2ccc(Cl)cc2)C1 (configuration not stated),4.74µM*,-14.9%,-2.7%,-5.4%,?
CCN(CC)C(=O)Cn1cc(C=C2C(=O)N(C)C(=O)N(C)C2=O)c2ccccc21,29.9µM*,-17.7%,0.6%,?,-7.7%
Cc1cc(/C=C2\C(=O)NC(=O)N(c3ccc(Cl)cc3)C2=O)c(C)n1C,-8.9%,-9.6%,-0.6%,-1.2%,-5.6%
Cc1c(F)c(F)c(COC(=O)C2C(/C=C(\Cl)C(F)(F)F)C2(C)C)c(F)c1F (configuration not stated),·,·,0.0%,·,-4.1%
N[C@@H](Cn1cc(I)c(=O)[nH]c1=O)C(=O)O,·,·,-4.5%,·,-4.3%
C=C(C)[C@H]1C2C(=O)O[C@H]1[C@H]1OC(=O)[C@@]34O[C@@H]3C[C@]2(O)[C@@]14C,·,·,-13.9%,·,0.8%
CCN1C[C@@]2(COC)CC[C@H](O)[C@@]34[C@@H]2C[C@@H]([C@@H]13)[C@]1(O)C[C@@H](OC)C2C[C@H]4[C@H]1[C@H]2OC(C)=O,·,·,9.7%[21.4 µM],·,1.6%
NCCCP(=O)(O)CC1CCCCC1,·,·,-4.8%,·,5.1%
CN1C(=O)C(Cc2cccc3ccccc23)C(=O)N(C)C1=O,21.2µM*,?,0.5%,-3.7%,?
CN1C(=O)[C@]23CC4=CC=C[C@H](O)[C@H]4N2C(=O)[C@@]1(CO)SS3,·,·,-11.9%,·,3.98µM*
O=C1C(I)=CC(=C(c2cc(I)c(O)c(I)c2)c2ccccc2C(=O)O)C=C1I,·,·,3.55µM*,·,35.5µM*
N#Cc1ccc(CN2CC3(CCNCC3)C2)cc1,·,·,0.8%,·,-16.3%
CSc1ncc(/C=C2/C(=O)NC(=O)N(c3ccc(C)cc3)C2=O)cn1,9.47µM*,-12.1%,-9.9%,-3.0%,39.8µM*
CON(C)C(=O)Nc1ccc(Br)cc1,·,·,1.1%,·,10.2%
Cc1ccc(N2C(=O)NC(=O)/C(=C/c3cnn(-c4ccc(C)cc4)c3)C2=O)cc1,1.19µM*,-11.9%,-2.6%,3.6%,?
CCc1c(C)nc(N)nc1N1N=C1SC,-1.6%,-9.2%,-6.7%[0.501 µM],-8.5%,-3.1%
O=C(c1ccccc1F)c1cn(CC(=O)N2CCCC2)c2ccccc12,2.99µM*,-19.1%,2.1%,-1.0%,-18.9%
O=c1[nH]sc2cc(F)ccc12,3.77µM*,1.6%,4.47µM*,2.7%,7.08µM*
Cc1ccc2c(c1)Cc1c(C(=O)NN3CCCCC3)nn(-c3ccc(Cl)cc3Cl)c1-2,·,·,?,·,-0.4%
CCOC(=O)c1cccc(NC(=O)c2c(O)[nH]c(=O)[nH]c2=O)c1,-2.7%,-28.3%,·,·,-20.4%
C[C@](O)(CS(=O)(=O)c1ccc(F)cc1)C(=O)Nc1ccc(C#N)c(C(F)(F)F)c1,·,·,-5.6%,·,-11.1%

# Source: PubChem BioAssay
